Results on 106 compounds are retold here after ChEMBL document CHEMBL4513216, “Probing the Open Global Health Chemical Diversity Library for Multistage-Active Starting Points for Next-Generation Antimalarials” (ACS Infect Dis, 2020).

The campaign covered roughly 69,000 compounds. About 8,600 (12%) showed an effect of 50% or more. For the sample, strong results were picked, then their nearest neighbours and some compounds at random.

This assay concerns Plasmodium berghei. Kind of assay: Screen against P. berghei liver stage (PbLuc), transformed with Luciferase, at 10uM. Format: functional, HepG2. The settings on record: tested at 10 uM.
Consider `CS(=O)(=O)N1C[C@H]2CNC[C@@]2(C(=O)NCCOc2ccccc2)C1`, for which the INHIBITION worked out at 18.6%.
In the case of `CC(O)CN1CCc2[nH]nc(C(c3ccccc3)c3ccccc3)c2C1` (stereo unspecified) it was -12.1%; in that of `CSCCC(NC(=O)c1ccc2ccccc2n1)C(=O)O` (stereo unspecified), 42.6%.
Consider `Cc1cc(-n2cccn2)ccc1CN1CCOCC(CN(C)C)C1` (stereo unspecified), for which the INHIBITION came out at 62.2%.
In the case of `CC1=N[C@@]2(CC[C@@H]3CN(C(=O)Nc4ccc(F)cc4)C[C@@H]32)C(=O)N1C` it was 0.542%.
In the case of `COc1c(C2CCCN2Cc2cn3ccsc3n2)c(C)nn1C` (stereo unspecified) it was 65.6%.
The same measure for `O=C(c1ccccn1)N1CCc2ncc(Cn3cccn3)n2CC1`: -14.2%; for `Cc1nnc2n1CCN(Cc1ncc(-c3ccccc3)o1)C2`: -25.4%.
On to `O=C(NCC(Cc1cccc(F)c1)N1CCCC1=O)C1CCCC1` (stereo unspecified), for which the INHIBITION was 0.923%.
In the case of `CCOc1ccc(C(=O)CCC(=O)N(C)Cc2noc(C)n2)cc1C` it was 11.9%.
Turning to `CN(C)C(=O)c1sc2ncccc2c1C1CNCCO1` (stereo unspecified), the INHIBITION is 12.8%.
The same measure for `CCCOCC(=O)NS(=O)(=O)c1ccc2c(c1)OCCCO2`: 51.6%; for `Cc1cccc(=O)n1CCC(=O)N1CCC2(CC1)OCCCC2O` (stereo unspecified): 24.2%; for `O=C(N1CCOCC1)[C@@]12CCO[C@@H]1CCN(Cc1ccccc1F)C2`: 36.3%.
The same measure for `Cc1c(NCc2ccccc2C#N)cccc1-n1cnnn1`: 62.4%; for `Cc1cccc(-n2nnnc2C2(NCc3ccco3)CCCCC2)c1`: 28.7%; for `COc1ccc(C[C@H]2CNCC[C@H]2OC)cc1`: 1.34%.
Consider `CN(Cc1ccc(-n2cccn2)cc1)Cc1cnc(N(C)C)nc1`, for which the INHIBITION came to 37.4%.
`CCc1nc(CNCC2CCCN2c2cccnn2)no1` (stereo unspecified): the INHIBITION is 23.4%.
In the case of `CC(=O)NCC(=O)N1CCC(C2CCN(Cc3ccc(Cl)cc3)C2)CC1` (stereo unspecified) it was 26.9%; in that of `O=C(CC1CCN(c2ncnc3ccccc23)CC1)N1CCCC1`, 53.2%.
In the case of `COc1cnc(C2(O)CCN(C(=O)c3ccccn3)CC2)c(OC)n1` it was 57.5%; in that of `COCCNC(=O)c1nnn(Cc2ccccc2)c1OC`, 19.3%; in that of `Cc1nc(N)nc(C)c1CC(=O)N1CCCCC1c1cccc(F)c1` (stereo unspecified), 19.3%.
Take `Cc1nnc(NC(=O)NCCN(C(=O)OC(C)(C)C)C2CC2)s1`: the INHIBITION is recorded as 4.34%.
As to `COc1ccccc1OCCCc1cccc(C#N)n1`, the INHIBITION is on record as -34.1%.
In the case of `CCC1COC2(CCN(C(=O)c3ccco3)CC2)C1` (stereo unspecified) it was 22.9%.
For the compound `CC(C)NC(=O)C1CN(C(=O)Nc2ccc(F)cc2)CC12CCOCC2` (stereo unspecified), the INHIBITION worked out at 14.8%.
The same measure for `CC(C)(CNC(=O)CCCOc1cccc(F)c1)C(N)=O`: 30.65%.
For the compound `CC(O)Cc1cn(CC2CCN(C3CCSCC3)CC2)nn1` (stereo unspecified), the INHIBITION was found to be 57.8%.
The same measure for `COCCn1ccnc1C1CCCN(c2ncnc3c(C)csc23)C1` (stereo unspecified): -0.529%.
On to `CNS(=O)(=O)c1ccc(CN2CCN(Cc3ncccc3C)CC2)cc1`, for which the INHIBITION is on record as 49.1%.
The same measure for `CC[S+]([O-])CCc1nc(CC(C)C)nn1-c1ccc2c(c1)OCCO2` (stereo unspecified): 30.3%; for `CC(C)(O)CN1CCN(C(=O)COCc2ccccc2Cl)CC1`: 23.1%; for `CC(C)c1nnc2n1CCN(Cc1ccc3c(c1)OCO3)CC2`: 54.6%.
The same measure for `Cn1ccc2cc(C(=O)NC3CCS(=O)(=O)C3)ccc21` (stereo unspecified): -42.5%; for `COc1cc(Cl)ccc1C(=O)N1CCCC(n2nc(C)nc2C)C1` (stereo unspecified): 19.4%; for `CC(=O)Nc1ccc(-n2cncn2)c(F)c1`: -6.91%.
On to `c1cncc(-c2noc(CN3CCCC(Cn4cncn4)C3)n2)c1` (stereo unspecified), for which the INHIBITION is listed as -52.5%.
With `O=C(Cc1ccccc1F)NCCN1CCOCC1`, the INHIBITION is listed as 68.4%.
As for `Cc1c(C[S+](C)[O-])cccc1NC(=O)c1cc(Cl)ccn1` (stereo unspecified), the INHIBITION is listed as -42.1%.
In the case of `C1CCC(CNC2CCSCC2)(N2CCOCC2)CC1` it was 51.1%.
With `CCc1nnc(C2Cc3ccccc3CN2Cc2nc(C3CC3)no2)o1` (stereo unspecified), the INHIBITION is 60.9%.
Take `O=C(C1CC=CC1)N1CCC2(CC1)CNCCO2`: the INHIBITION was 29%.
As for `O=C(NCC1(COc2cnccn2)C[C@@H](O)[C@@H](O)C1)C1CCOCC1` (stereo partly specified), the INHIBITION is reported as -0.813%.
On to `CCc1nccn1CCC(=O)N1CC(=O)N(c2ccccc2C)CC1C` (stereo unspecified), for which the INHIBITION is on record as 49.9%.
In the case of `Cc1cc(CN2CCN(C(=O)CCc3cccs3)CC2)on1`, the INHIBITION is -9.08%.
For `COCCN(Cc1cccs1)C(=O)c1ccc(=O)n(C)c1`, the INHIBITION is reported as -7.66%.
On to `CC(C)C(=O)N1CCCC1C(=O)Nc1cc(C(F)(F)F)ccc1F` (stereo unspecified), for which the INHIBITION is 20.6%.
The same measure for `O=C(Nc1ccccn1)NC1CCN(c2ccccc2OC(F)F)C1` (stereo unspecified): 67.8%.
Consider `Cc1cnn(CC(C)NCc2ccc(OCc3ccncc3)cc2)c1` (stereo unspecified), for which the INHIBITION amounted to 54.6%.
Regarding `c1cncc(OC[C@@H]2CCC[C@@]23CNCCO3)c1`, the INHIBITION is -2.27%.
Consider `CCc1ncc2c(n1)CN(C(=O)CNC(=O)C(C)C)C2`, for which the INHIBITION worked out at 10.3%.
For `CCOC1COC2(CCN(S(=O)(=O)c3cccc(C)c3)CC2)C1` (stereo unspecified), the INHIBITION is given as 27.6%.
In the case of `N#Cc1cccc(C(=O)N2CCCC(C(=O)CCc3ccccc3)C2)c1` (stereo unspecified) it was -8.66%; in that of `COc1cc(N2C[C@H]3CN(Cc4ccccn4)C[C@H]3C2)ncn1`, 85.6%.
In the case of `COc1ccc(CN2CCc3nc4ccsc4c(=O)n3CC2)c(C)c1C`, the INHIBITION was 92.9%.
In the case of `CCN(CC)S(=O)(=O)NC1CCN(c2ccc(OC)cc2)CC1` it was 12.8%; in that of `Cn1c(Cn2ncc(N3CCCC3)cc2=O)nc2ccccc21`, 37.6%; in that of `Cc1ccc(N2CC[C@@H]3[C@@H]2CCN3C(=O)Cc2cccs2)nn1`, 31.2%.
The same measure for `CCOc1ncccc1CNS(=O)(=O)N1CCOCC1`: -8.28%; for `CCOc1ccc(C(C)Nc2ncnc3c2CCNC3)cc1OCC` (stereo unspecified): 47.9%; for `Cc1cccc(S(=O)(=O)N2CC[C@H]3CO[C@H](CN(C)C)[C@H]3C2)c1`: -1.55%.
The same measure for `O=C(c1ccccc1)N1CCO[C@@H]2CN(c3ncccn3)C[C@@H]2C1`: 48.2%.
With `Cc1nc(-c2ccc(S(=O)(=O)N3CCOCC3)cc2)co1`, the INHIBITION worked out at 14.8%.
In the case of `CCc1nc2c(c(NC3CC3)n1)CCN(C(=O)N1CCN(C)CC1)CC2` it was 7.65%; in that of `O=C(Nc1cnn(-c2ccccc2Cl)c1)NC1CCC(O)CC1` (stereo unspecified), -66.7%.
In the case of `COc1ccc2c(c1)CCCN(CC(=O)NCC1CCCO1)C2` (stereo unspecified) it was 39.6%; in that of `Cn1cc(C(=O)OC2CN(c3nc4c(C(F)(F)F)cccc4s3)C2)nn1`, -45.6%.
`CNCC(=O)N1CCCC(c2ccnc(Nc3cnccn3)n2)C1` (stereo unspecified): the INHIBITION stood at 15.9%.
The same measure for `CCc1nc(C2CCCN2C(=O)c2ccc3c(c2)COC3)no1` (stereo unspecified): 33.8%; for `CCN(Cc1ccco1)C(C)c1nc(C(C)(C)C)no1` (stereo unspecified): 2.9%.
Consider `NC(=O)c1cc(-n2cc(-c3cccc(C(=O)O)c3)cn2)cs1`, for which the INHIBITION is listed as 5.17%.
Turning to `CC(C)CC(=O)N1CC(=O)c2sc(NC3CCCCC3)nc2C1`, the INHIBITION is 10%.
`CC(C)S(=O)(=O)N1C[C@@H](c2ccccc2)[C@H]2[C@H]1CCCCCN2C`: the INHIBITION is recorded as 16.5%.
In the case of `CC(=O)N1CCN(C(=O)c2ccc(Sc3ccccn3)cc2)CC1` it was 14.4%.
Turning to `Cc1cncc(C(=O)N2Cc3ccccc3C3(CCN(C)CC3)C2)c1`, the INHIBITION is on record as 39.2%.
In the case of `COc1ccc(-c2nc(C3CCNCC3)cc3c2ncn3C)cc1` it was 53%; in that of `F[C@@H]1CN(CC2CC2)C[C@@H]1OCc1nc2ccccc2o1`, -3.5%; in that of `O=C(O)[C@@H]1CN(C(=O)c2ccc(Cl)cc2)C[C@H]1c1cccc(F)c1`, 13.3%.
With `CN1CCC2(COCCN(Cc3cccc(C#N)c3)C2)C1` (stereo unspecified), the INHIBITION worked out at 89.6%.
`Cc1nc(CN2CC3(CCN(c4cnccn4)C3)CC2=O)cs1` (stereo unspecified): the INHIBITION worked out at 35.8%.
As for `Cc1noc(C)c1CN(C)Cc1csc(-c2ccc(F)cc2)n1`, the INHIBITION came to 77.4%.
In the case of `CN(CC(=O)NCC(F)(F)F)Cc1cccc2c1OCCO2` it was 44.7%; in that of `O=C(C[C@@H]1COC[C@H]2CN(C3CCOCC3)C[C@@H]12)Nc1cnccn1`, 42.5%; in that of `CCC(CO)N(Cc1ccc(C(=O)O)cc1)Cc1ccsc1` (stereo unspecified), 15%.
The same measure for `Cc1nc(C)n(CC2CN(Cc3cc(C#N)ccc3F)CCO2)n1` (stereo unspecified): 51.1%; for `CSCCCN1CCCC1c1noc(C(C)C)n1` (stereo unspecified): 1.18%; for `Cc1nc(C)n(C2CCCN(C(=O)c3csnn3)C2)n1` (stereo unspecified): 11.6%.
In the case of `O=C(Cc1cccs1)NCC1(O)CCc2ccccc2C1` (stereo unspecified) it was 37.4%.
As for `NCC1CCC(C(NC(=O)C2CC2)c2ccccn2)CC1` (stereo unspecified), the INHIBITION was 29.3%.
Regarding `CCC[C@H]1CN(Cc2nccn2C)C[C@@H]1NC(=O)C1(COC)CCC1`, the INHIBITION was 31.2%.
The same measure for `COc1ccc(N2CCC(N(C)C(=O)Nc3ccncc3)CC2)cc1`: 52.8%; for `Cn1cc(CN2CC[C@H](O)[C@@H]2Cc2ccccc2)cn1`: 17.1%.
In the case of `C[C@@H]1C[C@H](C(F)(F)F)n2nc(C3CCN(S(C)(=O)=O)CC3)cc2N1` it was 1.5%; in that of `COCCn1nc(C(=O)N(C)Cc2cnn(C)c2)ccc1=O`, 36.3%.
The same measure for `Nc1nccnc1C(=O)NC1CCN(Cc2ccccc2)C1` (stereo unspecified): -14.5%; for `Cc1cc(C)c(CNC(=O)NCc2ccc3c(c2)CCC3)c(=O)[nH]1`: 30.2%; for `O=C(Cc1cccnc1)N1CCC(c2nnc(-c3ccccn3)o2)CC1`: 1.5235%.
Regarding `c1cc2cc[nH]c2c(CC2CN(Cc3cscn3)C2)n1`, the INHIBITION worked out at 53.6%.
For `CNC(=O)c1cc2c(nc1NCC(C)C)CCN(C)CC2`, the INHIBITION is 48.7%.
The same measure for `CN(CCc1ccccc1)Cc1cnc(C2(C)CCCCO2)nc1` (stereo unspecified): 10.871%; for `COc1cccc2c1OCC(CNc1ccc(C)nn1)C2` (stereo unspecified): 42.7%.
In the case of `CCc1ccc(S(=O)(=O)N2CCCC(c3ncc[nH]3)C2)s1` (stereo unspecified), the INHIBITION was 81.2%.
In the case of `OC1(CNc2cc(C(F)(F)F)nc3ccccc23)CCOCC1` it was -32.3%; in that of `COCCS(=O)(=O)Nc1ccc(-n2cncn2)c(F)c1`, 56.5%.
